How the values were obtained:
[1] = test system: Vero E6 infected with SARS-CoV-2; test: morphology score (similarity to uninfected cells); higher = more like uninfected cells; settings: 24 h
[2] = test system: Vero E6 infected with SARS-CoV-2; test: SARS-CoV-2 infection rate relative to infected DMSO; higher = more infection, active = 60 or less; settings: 24 h

Row | Structure (SMILES) | morphology score [1] | SARS-CoV-2 infection rate [2]
1 | Oc1ccc2c3c1O[C@H]1c4[nH]c5ccccc5c4C[C@@]4(O)[C@@H](C2)N(CC2CC2)CC[C@]314 [naltrindole] (10 µM) | -0.0968 | 106% (inactive)
2 | Cc1nc(-c2ccc(OCC(C)C)c(C#N)c2)sc1C(=O)O [febuxostat] (10 µM) | 0.0407 | 118% (inactive)
3 | C#C[C@]1(OC(=O)CCCCCC)CC[C@H]2[C@@H]3CCC4=CC(=O)CC[C@@H]4[C@H]3CC[C@@]21C [norethisterone-enanthate] (10 µM) | 0.146 | 96.5% (inactive)
4 | CN1CCOC(c2ccccc2)c2ccccc2C1 (stereo not drawn) [nefopam] (10 µM) | 0.0314 | 108% (inactive)
5 | Cc1ccc(CCCO)c(NCc2ccc3nc(NCCCN4CCOCC4)n(Cc4nc(C)ccc4O)c3c2)c1 (10 µM) | 0.227 | 96.5% (inactive)
6 | Cn1c(COc2ccc(CC3SC(=O)NC3=O)cc2)nc2ccccc2c1=O (stereo not drawn) [balaglitazone] (10 µM) | -0.114 | 111% (inactive)
7 | O=C(O)c1ccc(OCCn2ccnc2)cc1 [dazoxiben] (10 µM) | 0.196 | 99% (inactive)
8 | Cc1cccc(C)c1-n1c(=O)c2cnc(Nc3ccc(N4CCN(C)CC4)cc3)nc2n2c3ccccc3nc12 (0.833333 µM) | -0.0551 | 104% (inactive)
9 | C#C[C@]1(OC(C)=O)CC[C@H]2[C@@H]3CCC4=CC(=O)CC[C@@H]4[C@H]3CC[C@@]21C [norethindrone-acetate] (10 µM) | -0.146 | 106% (inactive)
10 | Cc1ccnc(NS(=O)(=O)c2ccc(N)cc2)n1 [sulfamerazine] (10 µM) | 0.0324 | 108% (inactive)
11 | CCOc1ccccc1C(N)=O [ethenzamide] (10 µM) | -0.0139 | 118% (inactive)
12 | COc1ccccc1OCC(O)COC(N)=O (stereo not drawn) [methocarbamol] (10 µM) | 0.0924 | 100% (inactive)
13 | COc1cc2nc(C3CC3)nc(N3CCN(c4ccccc4OC)CC3)c2cc1OC (0.833333 µM) | 0.157 | 99% (inactive)
14 | O=C(C=Cc1ccccc1)NC(NC(=S)Nc1ccc(Cl)cc1)C(Cl)(Cl)Cl (stereo not drawn) (10 µM) | -0.143 | 106% (inactive)
15 | CC(C)(C)OC(=O)N[C@H]1CCCCC/C=C\[C@@H]2C[C@@]2(C(=O)NS(=O)(=O)C2CC2)NC(=O)[C@@H]2C[C@@H](OC(=O)N3Cc4cccc(F)c4C3)CN2C1=O [danoprevir] (10 µM) | -0.0154 | 114% (inactive)
16 | CO[C@H]1[C@H](O)[C@@H](O)[C@@H](O)[C@H](O)[C@@H]1O [pinitol] (10 µM) | -0.0343 | 114% (inactive)
17 | C[C@H]1CCc2c(cc(Br)c(F)c2Br)N1C=O (10 µM) | 0.0995 | 94.5% (inactive)
18 | Cc1c(C(=O)NCCCO)cnn1-c1nc(-c2cccc(C(F)(F)F)c2)cs1 (10 µM) | 0.107 | 97.5% (inactive)
19 | CCCN[C@@H]1CCc2c(OC)cccc2[C@@H]1C (10 µM) | 0.0456 | 100% (inactive)
20 | O=C1C=CC(=O)C2=C1C1c3ccccc3C2c2ccccc21 (10 µM) | 0.00761 | 102% (inactive)
21 | CC(=O)O[C@]1(C(C)=O)CC[C@H]2[C@@H]3C[C@H](C)C4=CC(=O)C=C[C@]4(C)[C@@]3(F)[C@@H](O)C[C@@]21C [fluorometholone-acetate] (10 µM) | 0.0758 | 105% (inactive)
22 | CC(C)NCC(O)c1ccc(N)c(C#N)c1 (stereo not drawn) [cimaterol] (10 µM) | -0.059 | 104% (inactive)
23 | CC#C[C@@H](CC(=O)O)c1ccc(OCc2cccc(-c3ccc(C(F)(F)F)cc3)c2)cc1 (10 µM) | 0.0803 | 108% (inactive)
24 | c1cnc(SCc2cccnc2)nc1 [tasuldine] (10 µM) | 0.175 | 99.5% (inactive)
25 | O=C1CN(/N=C/c2ccc(-c3ccc([N+](=O)[O-])cc3)o2)C(=O)N1 [dantrolene] (10 µM) | 0.0672 | 110% (inactive)
26 | O=C(Nc1ccc(O)cc1)c1ccccc1O [N-salicoylaminophenol] (10 µM) | 0.168 | 102% (inactive)
27 | NC(=O)c1ccccc1O [salicylamide] (10 µM) | -0.114 | 102% (inactive)
28 | O=C(O)c1cc(O)c2ccc(Cl)cc2n1 [7-chlorokynurenic-acid] (10 µM) | 0.0315 | 110% (inactive)
29 | CCN1C[C@]2(COC(=O)c3ccccc3N3C(=O)C[C@H](C)C3=O)CC[C@H](OC)[C@@]34[C@@H]5C[C@H]6[C@H](OC)[C@@H]5[C@](O)(C[C@@H]6OC)[C@](O)([C@@H](OC)[C@H]23)[C@@H]14 [methyllycaconitine] (10 µM) | 0.00671 | 110% (inactive)
